# Reference: publication PMC4336329 (PLoS ONE, 2015)
# About 2,200 (0.71%) of roughly 310,000 compounds showed an effect of 50% or more. The effect is printed as a negative number. This is one part of a sample in which strong results are shown more often than they occur.
# Target: human ether-à-go-go-related gene (hERG) potassium channel (human, UniProt Q12809)
# Test: primary screen, population patch clamp on CHO cells stably expressing hERG; higher = less effect of the substance
# Sequence of human ether-à-go-go-related gene (hERG) potassium channel (Q12809 whole entry, looked up): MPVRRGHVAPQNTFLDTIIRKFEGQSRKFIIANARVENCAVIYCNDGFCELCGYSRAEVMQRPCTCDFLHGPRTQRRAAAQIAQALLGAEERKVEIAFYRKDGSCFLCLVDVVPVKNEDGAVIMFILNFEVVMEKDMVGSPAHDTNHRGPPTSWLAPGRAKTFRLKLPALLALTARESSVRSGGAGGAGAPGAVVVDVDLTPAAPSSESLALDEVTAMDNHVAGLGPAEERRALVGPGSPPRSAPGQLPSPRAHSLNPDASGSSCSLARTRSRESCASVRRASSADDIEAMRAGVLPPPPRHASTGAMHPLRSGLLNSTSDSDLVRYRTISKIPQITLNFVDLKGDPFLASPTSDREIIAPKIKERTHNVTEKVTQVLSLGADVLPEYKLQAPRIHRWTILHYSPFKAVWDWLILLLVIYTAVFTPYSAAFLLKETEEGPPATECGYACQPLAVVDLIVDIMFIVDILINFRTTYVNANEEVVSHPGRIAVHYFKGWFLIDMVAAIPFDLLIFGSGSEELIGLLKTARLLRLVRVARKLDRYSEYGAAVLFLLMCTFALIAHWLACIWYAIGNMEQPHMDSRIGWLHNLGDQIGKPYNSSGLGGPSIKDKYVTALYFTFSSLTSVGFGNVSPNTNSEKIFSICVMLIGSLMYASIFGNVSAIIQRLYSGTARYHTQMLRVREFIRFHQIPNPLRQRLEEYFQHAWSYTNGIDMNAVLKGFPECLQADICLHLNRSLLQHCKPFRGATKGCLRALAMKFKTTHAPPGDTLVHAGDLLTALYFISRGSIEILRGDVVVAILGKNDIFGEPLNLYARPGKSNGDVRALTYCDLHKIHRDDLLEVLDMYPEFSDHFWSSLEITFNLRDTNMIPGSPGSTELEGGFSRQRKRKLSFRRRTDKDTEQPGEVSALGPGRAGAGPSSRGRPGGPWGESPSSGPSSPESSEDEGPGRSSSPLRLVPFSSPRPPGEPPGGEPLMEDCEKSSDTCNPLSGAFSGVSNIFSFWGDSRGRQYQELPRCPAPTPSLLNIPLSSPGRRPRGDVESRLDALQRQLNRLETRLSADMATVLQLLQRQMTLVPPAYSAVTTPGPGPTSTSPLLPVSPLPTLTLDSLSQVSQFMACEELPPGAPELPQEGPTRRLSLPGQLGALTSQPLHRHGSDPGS
row,Structure (SMILES),"hERG current change (%, negative = inhibition) at 1uM [%]"
1,CCCCCCCCCCCCCCCC(=O)OC/C=C(C)/C=C/C=C(C)/C=C/C1=C(C)CCCC1(C)C,10.2
2,COc1ccccc1NCC(=O)N/N=C/c1cccnc1,4.49
3,Cc1cc(NC(=O)CCN2CCN(Cc3ccccc3)CC2)ccc1Br.Cl,7.35
4,COc1ccc(NC(=O)NC2(C(=O)N3CCCC(C)C3)CCCCC2)cc1 (stereo not shown),14.1
5,Cc1ccc(C(OCC(O)CNCc2ccc(F)cc2)c2ccccc2)cc1.O=C(O)C(=O)O (stereo not shown),-75.4
6,O=C(O)c1ccccc1-c1ccccc1C(=O)NCc1ccco1,13
7,CC(C)Oc1ccc(C(=O)OCC(=O)NCCNC(=O)COC(=O)c2ccc(OC(C)C)cc2)cc1,8.62
8,NNC(=O)c1cncn1-c1ccc(F)cc1,12.3
9,COc1ccccc1C(=O)Nc1nnc(S(=O)(=O)N2CCC(C)CC2)s1,12.4
10,COc1ccc(CNS(=O)(=O)c2ccc3c(c2)CC(C)N3C(=O)C2CC2)cc1 (stereo not shown),15.1
11,O=C(c1ccc(O)cc1)c1ccc(Cl)cc1,-3.35
12,CC(=O)Nc1ccc(CN2CCC(Oc3ccc(C(=O)N4CCCC4)cc3)CC2)cc1,-6.27
13,O=C1CC(N2CCN(C3CCc4ccccc4C3)CC2)C(=O)N1c1ccccc1 (stereo not shown),-42.7
14,COc1ccc(CC(=O)Nc2c(C(=O)N3CCN(c4ccccc4OC)CC3)oc3ccccc23)cc1OC,9.46
15,Cc1ccc2c(c1)N(C(=O)CCC(=O)NCCCN1CCOCC1)CC(C)O2 (stereo not shown),-1.87
16,COc1ccc(/C=N\NC(=O)c2cc(O)c(O)c(O)c2)cc1CN1CCN(c2ccc(F)cc2)CC1,10.4
17,CCN(C(=O)CSc1nc2ccccc2c(=O)n1Cc1ccc(C)cc1)C1CCS(=O)(=O)C1 (stereo not shown),-71.4
18,Cc1cccc2cc(CN(Cc3ccc(F)cc3)C(=O)N3CCOCC3)c(=O)[nH]c12,1.19
19,Cc1ccc(C(=O)C2CCN(CC(=O)N3CCN(c4ccc(F)cc4)CC3)CC2)cc1,-66.5
20,C[C@]12CCC(=O)CC1CCC1C2CC[C@]2(C)C(OC(=O)CCC(=O)O)CCC12 (stereo partly shown),9.84
21,COc1ccc(C(=O)NC2CC2)cc1OC1CCN(Cc2ccc(F)c(F)c2)CC1,-70.2
22,CCC(=O)N1CCN(c2ccc(Cl)cc2NC(=O)c2cccc([N+](=O)[O-])c2)CC1,-32

row,Structure (SMILES),"hERG current change (%, negative = inhibition) at 1uM [%]"
1,Cc1ccc(C(=O)N/C(=C\c2ccco2)C(=O)NCCCn2ccnc2)cc1C,-15.7
2,COc1cccc(C2=NOC(C(=O)N3CCN(C(=O)c4ccco4)CC3)C2)c1 (stereo not shown),-16.3
3,N=c1c(S(=O)(=O)c2ccc(Cl)cc2)cc2c(=O)n3ccccc3nc2n1C1CCCC1,13.9
4,Cc1ccc2c(c1)nnn2C1CCN(CC(=O)N2CCN(c3ccc(F)cc3)CC2)CC1,-52.5
5,CC(C)CC(=O)Nc1nc2ccc(S(C)(=O)=O)cc2s1,4.38
6,O=C1CC(N2CCC(n3c(=O)[nH]c4ccccc43)CC2)C(=O)N1c1ccc(F)cc1 (stereo not shown),7.15
7,C/C(CC(=O)Nc1ccc(N(C)C)cc1)=N\NC(=O)c1ccc(C(C)(C)C)cc1,15.5
8,COc1ccccc1NC(=O)CSc1nnc(C2CCCCC2)n1-c1ccccc1,2.23
9,COc1ccc(CN2CCN(CCc3ccccc3)C(CCO)C2)c(O)c1 (stereo not shown),-26.9
10,O=C(COC(=O)Cc1c(F)cccc1Cl)NCCC1=CCCCC1,7.46
11,CCOC(=O)C1C(=O)CC(C)(O)C(C(=O)OCC)C1c1ccc(OC)cc1 (stereo not shown),-0.912
12,CCCCN(CCCC)CCCNC(=O)C12CN(Cc3ccccc3)CC1C(c1cccc([N+](=O)[O-])c1)=NO2 (stereo not shown),-53.1
13,Cc1ccccc1C(=O)Nc1ccnc(-c2ccncc2)n1,14.1
14,COc1ccc(C(=O)Nc2ccccc2C(=O)Nc2ccc(C(=O)O)cc2)cc1,15
15,O=C(Cc1ccc([N+](=O)[O-])cc1)Nc1ccc2c(c1)CCC2,10.4
16,COc1ccc(C2NCCc3[nH]cnc32)cc1 (stereo not shown),0.887
17,COc1ccc2oc3cc(C)[n+]([O-])c(-c4ccc(Br)cc4)c3c2c1,4.46
18,O=C(N/N=C\c1cccnc1)c1cc(-c2ccc(Cl)s2)[nH]n1,8.22
19,COc1ccc(CN2C3CCCC2CC(NC(=O)/C=C/c2ccccc2)C3)cc1 (stereo not shown),-84.2
20,COc1ccc(Cl)cc1NC(=O)C(C)N1CCN(C/C=C/c2ccccc2)CC1.O=C(O)C(=O)O (stereo not shown),-14.3
21,CCC1CCCCN1CCCNC(=O)c1cn(C)c2ccc(S(=O)(=O)N(C)C3CCCCC3)cc2c1=O (stereo not shown),-2.04
